Mac1 fbg inh = inhibitors of CD11b/CD18 adhesion to fibrinogen, primary screen, K562 cells, luminescence; ATPlite luminescence; Mn2+ added to activate the integrin; actives 0.54% (n = 93,000); inhibition, % at 10 µM; Integrin beta-2 (Homo sapiens) + Integrin alpha-M (Homo sapiens), P05107+P11215;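 active means primary inhibition of 50% or more at 10 µM, then 40% or more on retest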
CD11b adhes enh = enhancers of CD11b/CD18 adhesion to fibrinogen, primary screen, K562 cells, luminescence. ATPlite luminescence. activation, % at 10 µM. actives 0.07% (n = 93,000);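 active means 10 µM primary screen giving 50% or more activity, confirmed by 40% or more on retest at that dose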
CYP2C9 inh = blockers of cytochrome P450 2C9 activity – biochemical, luminescence, ADME assay, primary screen | P11712 | CYP2C9 Supersomes, luciferin-H conversion | inhibition, % at 5 µM | actives 20% (n = 96,000) | AID 777, 2007;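 active means blocking of liver enzyme CYP2C9 beyond about 50% at 5 µM, limit read from the data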
CYP2C19 act = human CYP2C19 activators, primary screen, biochemical, luminescence | 96,000 tested, under 10 active | activation factor at 5 µM | Cytochrome P450 2C19 (Homo sapiens), P33261 | AID 1025, 2008 | recombinant CYP2C19, luciferin-H EGE luminescence; hits give high values; 0 = fully inhibited enzyme, 1 = untreated enzyme;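 active means activation factor of at least 2 at 5 µM in the primary screen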;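 further: 0 = wells with 2.5 mM tranylcypromine and 1 = vehicle-only wells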
Target sequence (P33261 whole entry, looked up): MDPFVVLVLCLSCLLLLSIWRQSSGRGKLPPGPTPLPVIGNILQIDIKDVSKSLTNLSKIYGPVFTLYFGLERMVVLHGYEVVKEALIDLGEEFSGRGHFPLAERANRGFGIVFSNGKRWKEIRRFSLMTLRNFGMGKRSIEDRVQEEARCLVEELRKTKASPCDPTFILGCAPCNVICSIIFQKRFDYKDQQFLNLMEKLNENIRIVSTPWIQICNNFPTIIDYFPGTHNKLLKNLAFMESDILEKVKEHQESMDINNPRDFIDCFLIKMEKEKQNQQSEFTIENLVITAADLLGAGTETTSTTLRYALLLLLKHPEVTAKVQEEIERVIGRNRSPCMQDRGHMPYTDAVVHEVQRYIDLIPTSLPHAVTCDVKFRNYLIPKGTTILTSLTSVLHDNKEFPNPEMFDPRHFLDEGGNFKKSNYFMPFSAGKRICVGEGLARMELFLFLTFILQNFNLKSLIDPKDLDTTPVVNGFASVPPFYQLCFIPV
CYP2C9 activ = human CYP2C9 activators, primary screen, biochemical, luminescence. recombinant CYP2C9, luciferin-H conversion; hits give high values; factor 1 = untreated enzyme, 0 = blocked. Cytochrome P450 2C9 (Homo sapiens), P11712. AID 1024, 2008. actives 1.4% (n = 96,000). activation factor at 5 µM;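 active means activation factor of 2 or more for CYP2C9 at a 5 µM dose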;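 further: 0 = sulfaphenazole-blocked wells and 1 = vehicle-only wells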
CYP2C19 inh = blockers of cytochrome P450 2C19 activity – biochemical, luminescence, ADME assay, primary screen; inhibition, % at 5 µM; actives 21% (n = 96,000); AID 778, 2007; CYP2C19 Supersomes, luciferin-H EGE luminescence, 30 min;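 active means CYP2C19 inhibition above a set limit at 5 µM in the primary screen, cut at about 50% in these data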;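 further: plate controls were negative control wells for no effect and 2.5 mM tranylcypromine positive control for full effect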
* hit, by the source's call. Only some compounds are listed: those with a hit (about 28% of all), similar ones and a draw of the others.

What do the screens show for `CCCc1nc(S(=O)(=O)Cc2ccc(Cl)cc2Cl)n[nH]1`?
Mac1 fbg inh: 1.3; CD11b adhes enh: -2.8; CYP2C9 inh: -46.4; CYP2C19 act: 0.3; CYP2C9 activ: 1.5; CYP2C19 inh: 73.3*

What do the screens show for `CCOc1ccc(S(=O)(=O)Nc2cccnc2)cc1`?
Mac1 fbg inh: -10.0; CD11b adhes enh: -1.9; CYP2C9 inh: 65.7*; CYP2C19 act: 0.1; CYP2C9 activ: 0.3; CYP2C19 inh: 94.2*

Results for Cc1c(NC(=O)C2CCCN2S(=O)(=O)c2ccc(Cl)cc2)c(=O)n(-c2ccccc2)n1C (centres undefined) ?
Mac1 fbg inh: 15.8; CD11b adhes enh: 2.9; CYP2C9 inh: -17.5; CYP2C19 act: 1.2; CYP2C9 activ: 1.2; CYP2C19 inh: -15.3

What do the screens show for `CC(Sc1nc2ccccc2[nH]1)C(=O)Nc1ccc2c(c1)OCCO2` (centres undefined)?
CYP2C9 inh: 63.8*; CYP2C19 act: 0.7; CYP2C9 activ: 0.4; CYP2C19 inh: 29.4

How did CCOC(=O)C1CCCN(S(=O)(=O)c2cc(OCC(N)=O)c(C)cc2Cl)C1 (centres undefined) do in these assays?
Mac1 fbg inh: -13.5; CD11b adhes enh: 3.0; CYP2C9 inh: -17.6; CYP2C19 act: 0.1; CYP2C9 activ: 1.2; CYP2C19 inh: 91.4*

Results for c1ccc(Oc2nc(Oc3ccccc3)nc(N3CCOCC3)n2)cc1 ?
Mac1 fbg inh: -4.6; CD11b adhes enh: -2.9; CYP2C9 inh: 48.8; CYP2C19 act: 0.4; CYP2C9 activ: 0.5; CYP2C19 inh: 59.5*

How did Cc1noc(C)c1COc1ccc(C(=O)NCc2ccccn2)cc1 do in these assays?
Mac1 fbg inh: -15.5; CD11b adhes enh: -0.2; CYP2C9 inh: -16.4; CYP2C19 act: 1.1; CYP2C9 activ: 1.2; CYP2C19 inh: -13.2

What do the screens show for `COCCOC(=O)C1=C(C)NC2=C(C(=O)CCC2)C1c1cc2c(cc1Br)OCO2` (centres undefined)?
Mac1 fbg inh: -1.5; CD11b adhes enh: 1.7; CYP2C9 inh: 78.7*; CYP2C19 act: 0; CYP2C9 activ: 0.2; CYP2C19 inh: 96.4*

How did COc1ccc2cc3cc(C(=O)NCc4ccc5c(c4)OCO5)oc3nc2c1 do in these assays?
CYP2C9 inh: 64.4*; CYP2C19 act: 0.6; CYP2C9 activ: 0.4; CYP2C19 inh: 35.2

Results for CCCOc1ccc(N2C(=O)CC(NCc3ccncc3)C2=O)cc1 (centres undefined) ?
Mac1 fbg inh: -4.3; CD11b adhes enh: -1.9; CYP2C9 inh: 66.7*; CYP2C19 act: 0.3; CYP2C9 activ: 0.3; CYP2C19 inh: 68.4*

How did O=C(O)CCCC(=O)Nc1ccccc1Br do in these assays?
Mac1 fbg inh: -16.1; CD11b adhes enh: -0.6; CYP2C9 inh: -6.3; CYP2C19 act: 1.1; CYP2C9 activ: 1.1; CYP2C19 inh: -10.4

What do the screens show for `CC1Cc2nc(SCC(=O)N3CCc4ccccc43)n(C)c(=O)c2S1` (centres undefined)?
CYP2C9 inh: 93.1*; CYP2C19 act: 0.7; CYP2C9 activ: 0.1; CYP2C19 inh: 26.5

How did CC1CC(=O)c2cn3c(nc2C1)nc1ccccc13 (centres undefined) do in these assays?
Mac1 fbg inh: -14.6; CD11b adhes enh: -1.4; CYP2C9 inh: -3.6; CYP2C19 act: 1.1; CYP2C9 activ: 1; CYP2C19 inh: -9.7

What do the screens show for `Cc1ccc(C)c(Oc2nnnn2-c2ccccc2)c1`?
Mac1 fbg inh: 2.5; CD11b adhes enh: -2.5; CYP2C9 inh: 42.8; CYP2C19 act: 0.1; CYP2C9 activ: 0.6; CYP2C19 inh: 92.8*

What do the screens show for `Cc1ccc(S(=O)(=O)Cn2nnnc2C(c2ccccn2)N2CCN(c3ccccc3)CC2)cc1` (centres undefined)?
Mac1 fbg inh: 2.7; CD11b adhes enh: -3.2; CYP2C9 inh: 68.5*; CYP2C19 act: 0.3; CYP2C9 activ: 0.3; CYP2C19 inh: 72.4*

Results for Cc1nc2ccc(C(=O)OCc3ccccc3Br)cc2nc1C ?
Mac1 fbg inh: -7.2; CD11b adhes enh: -4.1; CYP2C9 inh: -31.9; CYP2C19 act: 0.8; CYP2C9 activ: 1.3; CYP2C19 inh: 15.5

How did Cc1ccc(S(=O)(=O)NC(=O)Nc2ccc(Cl)cn2)cc1 do in these assays?
Mac1 fbg inh: -1.7; CD11b adhes enh: -4.9; CYP2C9 inh: 15.7; CYP2C19 act: 0.9; CYP2C9 activ: 0.8; CYP2C19 inh: 10.8

What do the screens show for `O=C(Nc1ccc(Cc2ccncc2)cc1)C1CCC(N2C(=O)C3C4C=CC(C5CC45)C3C2=O)CC1` (centres undefined)?
Mac1 fbg inh: 7.4; CD11b adhes enh: -0.8; CYP2C9 inh: 74.2*; CYP2C19 act: 0.6; CYP2C9 activ: 0.3; CYP2C19 inh: 40.5

What do the screens show for `O=C(CSc1nnnn1C1CCCCC1)N1c2ccccc2Sc2ccccc21`?
Mac1 fbg inh: 16.9; CD11b adhes enh: -1.4; CYP2C9 inh: 43.0; CYP2C19 act: 1; CYP2C9 activ: 0.6; CYP2C19 inh: 3.3

Results for O=C(CSc1ccccc1Cl)N1CCC(c2nc3ccccc3s2)CC1 ?
Mac1 fbg inh: 70.5; CD11b adhes enh: -8.6; CYP2C9 inh: 45.5; CYP2C19 act: 0.6; CYP2C9 activ: 0.5; CYP2C19 inh: 39.3

How did C=CCn1c(Cc2cccs2)nnc1SCC(=O)c1cccc(Br)c1 do in these assays?
Mac1 fbg inh: -4.1; CD11b adhes enh: 4.1; CYP2C9 inh: 33.6; CYP2C19 act: 0.4; CYP2C9 activ: 0.7; CYP2C19 inh: 62.0*

What do the screens show for `Cc1ccc(-n2nc(C)c3c2OC(N)=C(C#N)C3c2ccccc2F)cc1` (centres undefined)?
CYP2C9 inh: 44.3; CYP2C19 act: 1.1; CYP2C9 activ: 0.6; CYP2C19 inh: -7.0

What do the screens show for `CCOC(=O)Nc1ccc2c(c1)N(C(=O)OC)c1ccccc1CC2`?
Mac1 fbg inh: -2.2; CD11b adhes enh: 1.0; CYP2C9 inh: 85.3*; CYP2C19 act: 0.3; CYP2C9 activ: 0.1; CYP2C19 inh: 69.7*

How did CCS(=O)c1ccccc1C(=O)O (centres undefined) do in these assays?
Mac1 fbg inh: 63.7; CD11b adhes enh: 3.5; CYP2C9 inh: 5.3; CYP2C19 act: 0.9; CYP2C9 activ: 0.9; CYP2C19 inh: 7.2

Results for CCCCc1nn(-c2cc(Cl)ccc2OC)c2c1C(=O)CC(C)(C)C2 ?
Mac1 fbg inh: -4.3; CD11b adhes enh: -7.5; CYP2C9 inh: 55.8*; CYP2C19 act: 0.6; CYP2C9 activ: 0.4; CYP2C19 inh: 44.2

Results for CCCOC(=O)CSC1=C(C#N)C(c2ccccc2OC)C(C#N)C(=O)N1 (centres undefined) ?
Mac1 fbg inh: -7.1; CD11b adhes enh: -1.6; CYP2C9 inh: 41.7; CYP2C19 act: 0.6; CYP2C9 activ: 0.6; CYP2C19 inh: 37.7

Screening data (PubChem BioAssay)
